# Measurements taken from PubChem BioAssay AID488969 (Vanderbilt High Throughput Screening Facility, 2010).
# The full ranking holds about 110,000 compounds; the median of “z-score” is about -0.1, and the highest 2% start at about 2. Shown is part of a subset that was picked to be rich in the highest values. Activity calls are given as the source filed them.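 How the source made its calls: active means z-score in the third read window above 3 or below -3; inactive means the rest.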
# Molecular target: Metabotropic glutamate receptor 8 (Rattus norvegicus) (UniProt P70579)
# Sequence (P70579 whole entry, looked up): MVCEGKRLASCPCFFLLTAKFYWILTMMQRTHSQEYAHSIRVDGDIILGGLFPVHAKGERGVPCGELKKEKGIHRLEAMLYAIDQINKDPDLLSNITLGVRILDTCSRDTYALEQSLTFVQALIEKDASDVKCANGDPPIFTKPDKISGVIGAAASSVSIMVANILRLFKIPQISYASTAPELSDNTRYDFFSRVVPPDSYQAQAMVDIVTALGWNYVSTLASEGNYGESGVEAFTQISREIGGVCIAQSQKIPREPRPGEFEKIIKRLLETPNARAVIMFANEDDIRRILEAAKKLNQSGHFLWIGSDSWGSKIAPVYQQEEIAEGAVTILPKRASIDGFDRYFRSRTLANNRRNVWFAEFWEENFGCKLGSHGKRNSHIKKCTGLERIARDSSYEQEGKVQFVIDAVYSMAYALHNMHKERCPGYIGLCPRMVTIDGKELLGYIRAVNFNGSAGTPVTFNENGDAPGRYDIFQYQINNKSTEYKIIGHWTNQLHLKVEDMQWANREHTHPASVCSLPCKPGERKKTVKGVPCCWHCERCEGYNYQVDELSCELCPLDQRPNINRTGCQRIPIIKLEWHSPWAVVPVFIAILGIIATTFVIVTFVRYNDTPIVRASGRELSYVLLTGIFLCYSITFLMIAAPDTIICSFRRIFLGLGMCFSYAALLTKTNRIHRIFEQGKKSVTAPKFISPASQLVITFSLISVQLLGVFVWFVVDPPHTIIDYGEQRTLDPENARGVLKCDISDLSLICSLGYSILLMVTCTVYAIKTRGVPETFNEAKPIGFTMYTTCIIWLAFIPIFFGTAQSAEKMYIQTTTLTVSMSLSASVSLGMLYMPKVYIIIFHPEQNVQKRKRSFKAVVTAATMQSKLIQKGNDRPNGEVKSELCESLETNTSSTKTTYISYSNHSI
# Assay: mGluR8 Gi/Go-coupled signaling modulation – cell-based, rat, thallium flux, HTS, primary screen (AID 488969)
# Conditions: HEK293 rat mGluR8, GIRK (G protein-gated inwardly rectifying potassium channel) thallium flux, FluoZin2; at 10 µM; stronger effect = higher value; submaximal glutamate (EC20) added with thallium
row,SMILES,z-score
1,CCCCOC(=O)c1ccc(NC(=O)c2cnccn2)cc1,0.00424
2,CC(C)c1ccc(S(=O)(=O)c2n[nH]n3c2nc(=O)c2ccccc23)cc1,2.66
3,COc1ccc(CCn2c(N)c(S(=O)(=O)c3cccs3)c3nc4ccccc4nc32)cc1OC,-0.349
4,CCCCOc1ccc(Cc2c(Cl)nc(SC)nc2N2CCOCC2)cc1,0.0392
5,CCOC(=O)Cc1csc(NC(=S)NC(=O)c2ccccc2Br)n1,7.57 (active)
6,COc1ccc(C(=O)c2c(C)c3cc(C)ccc3n2CC(O)CN2CCOCC2)cc1 (stereo not given),-0.197
7,O=Cc1ccc(OC(=O)c2cc(Cl)nc3ccccc23)cc1,-0.764
8,CCOC(=O)N1CCC(NC(=O)c2cnn3c2NC(c2ccco2)CC3C(F)(F)F)CC1 (stereo not given),4.33 (active)
9,O=C(NC(NNc1ccc([N+](=O)[O-])cc1)(C(F)(F)F)C(F)(F)F)c1ccccc1Cl,-0.392
10,NC(=O)CSc1nc2cc([N+](=O)[O-])ccc2n1-c1cccc(C(F)(F)F)c1,0.159
11,CCOC(=O)c1cnc2ccc(C)cc2c1Sc1ccc(F)cc1,-0.262
12,CN(c1ccc([N+](=O)[O-])cc1C(=O)Nc1ccccc1)C1CCCCC1,-0.377
13,CCOC(=O)C(NC(=O)c1ccccc1)(OCc1ccc(F)cc1)C(F)(F)F (stereo not given),0.14
14,CCCCn1c(/N=C/c2ccc3c(c2)OCO3)nc2ccccc21,-0.738
15,COc1ccc(CSc2cccc3cccnc23)cc1[N+](=O)[O-],0.224
16,C[C@H](NC(=O)c1ccccc1Cl)C(=O)OCC(=O)N1CC2(C)CC1CC(C)(C)C2 (stereo not given in full),0.00588
17,Cc1ccc(C)c(NC(=S)N=Nc2c(O)n(C)c3ccc(S(=O)(=O)N4CCOCC4)cc23)c1,4.13 (active)
18,CCCCNC(=S)NNC(=O)c1csc2c1CCC(C)C2 (stereo not given),0.319
19,O=C(NCCCn1ccnc1)Nc1cccc(Cl)c1,0.583
20,COc1nc(N2CCOCC2)nc(C)c1[N+](=O)[O-],-0.535
21,O=S(=O)(c1cccc(NC(=S)N2CCN(c3ccccc3)CC2)c1)C(F)F,-0.245
22,Cc1cc(S(=O)(=O)N2CCN(c3ccc(F)cc3)CC2)c(C)s1,-0.128

row,SMILES,z-score
1,Cc1ccc(-n2c(N)c(C(=O)NCc3ccco3)sc2=S)cc1,-0.322
2,CCCn1c(SCC(=O)N2CCN(c3ccccc3)CC2)nc2ccccc2c1=O,-0.496
3,Cc1cccc(-n2c(-c3csc(C)c3)n[nH]c2=S)c1,0.189
4,CC1CCN(c2oc(-c3cccc4ccccc34)nc2C#N)CC1,0.305
5,CCN1CCN(Cc2cccc(Oc3ccc(Cl)cc3)c2)CC1,0.924
6,CCN(CC)CCNC(=O)c1ccc(N2CCCCC2)c(NS(=O)(=O)c2ccc(C)cc2)c1,2.96
7,CCC(C)c1c(O)nc(SCC(=O)N2CCOCC2)[nH]c1=O (stereo not given),2.93
8,O=C(Nc1ccccc1C(=O)N/N=C/c1ccco1)c1ccc(Cl)cc1,0.162
9,O=C(c1sc2ccccc2c1Cl)N(Cc1ccccc1)C1CCS(=O)(=O)C1 (stereo not given),1.16
10,COc1ccc(NC(=S)Nc2ccc(S(=O)(=O)N3CCOCC3)cc2)c(OC)c1,0.108
11,CC(C)Cn1c(SCC(=O)N2CCCCC2)nc2ccccc2c1=O,-0.537
12,Cc1cc(C)nc(/N=C(\N)Nc2ccc([N+](=O)[O-])cc2)n1,-0.477
13,CN(C)S(=O)(=O)c1cc(C(=O)O)c(NC2CCCCC2)cc1Cl,-2.9
14,COc1ccccc1-c1c(C#N)c(SCC(=O)N2CCCC2)nc(C)c1C(N)=O,0.169
15,CC(C)NC(=O)/C(=C/c1ccco1)c1ccccc1,2.43
16,CCC1CCCCN1C(=S)Nc1ccc(C(C)=O)cc1 (stereo not given),-0.196
17,COc1cc(CNc2nc3ccccc3n2C)cc(OC)c1OC,-0.245
18,Cc1cc(C(=O)CSc2n[nH]c(N)n2)c(C)n1-c1cccc(F)c1,-1.69
19,Cc1cc(C)nc(NS(=O)(=O)c2ccc(NC(=O)CN3C(=O)c4ccccc4C3=O)cc2)n1,0.113
20,CC(=O)N1N=C(c2ccco2)CC1c1ccc(C)cc1 (stereo not given),0.0902
21,CCOC(=O)c1sc(C)c2c(=O)n(CC)nnc12,0.154
22,CCc1ccc2c(c1)c1nnc(NN)nc1n2CC,-0.278

row,SMILES,z-score
1,O=C(c1ccc(CS(=O)(=O)c2ccc(Br)cc2)o1)N1CCN(c2ncccn2)CC1,3.31 (active)
2,O=C(NCCCCNC(=O)c1ccc(Cl)s1)c1ccc(Cl)s1,-0.423
3,CC(=O)Nc1ccc(S(=O)(=O)Nc2nnc(C(C)(C)C)s2)cc1,0.307
4,COc1ccc(Cn2c(C)c(C)c(C#N)c2NC(=O)Nc2cccc(Cl)c2)cc1,-0.0483
5,CCOC(=O)CSc1cccc2cccnc12,4.08 (active)
6,CC(O)c1n(C)c(Cl)c[n+]1C (stereo not given),-0.00128
7,CCCCOC(=O)c1ccc(NC(=S)NC(=O)c2c(Br)c(C)nn2C)cc1,4.24 (active)
8,O=C1C=C(NCc2ccccc2)CCC1,-0.0868
9,Cc1cccc(-n2c(SCc3cc(=O)n4ccsc4n3)nc3ccccc3c2=O)c1,-0.276
10,Cc1ccc(/C=N/NC(=S)NC(C)C)o1,-0.11
11,CN(C(=O)c1ccccn1)c1nnc(-c2cnccn2)s1,-0.729
12,CNC(=O)CSc1nc2c(c(=O)n(C)c(=O)n2C)n1Cc1ccc(C)cc1,2.07
13,CCOC(=O)c1cc(CC)sc1NC(=O)c1cc(OC)c(OC)c(OC)c1,0.399
14,Cc1ccc(C(=O)NC(=S)NNC(=O)c2ccccc2[N+](=O)[O-])cc1,0.414
15,Cc1ccc(N2CC3=C(C2=O)C(c2ccccc2)NC(=O)N3C)cc1 (stereo not given),-0.193
16,CN(CC(=O)NCCN1CCN(c2ccccc2)CC1)S(=O)(=O)c1ccc2c(c1)CCC(=O)N2,0.291
17,Cc1cc(C)nc(NC(=O)CCC2CCCC2)c1,-0.0409
18,CCCn1nnnc1NCc1cccn1C,1.98
19,CC(C)(C)c1ccc(C(=O)NC(=S)NCC2CCCO2)cc1 (stereo not given),1.62
20,O=C(NC(=S)Nn1cnc2c(cnn2-c2ccccc2)c1=O)c1ccc(Oc2ccccc2)cc1,2.08
21,S=C(Nc1ccccc1)c1ccccn1,2.52
22,C/C(=N\NC(=O)c1c(Cl)c(C)nn1C)c1cccc(NC(=O)COc2ccccc2)c1,-0.103

row,SMILES,z-score
1,COC(=O)c1cc(=O)n(CCc2ccc(OC)cc2)c(=Nc2ccc(F)c(Cl)c2)s1,9.49 (active)
2,Cc1nc(N2CCOCC2)c(C#N)c2c1COC(C)(C)C2,-0.387
3,O=C(Nc1nsc(-c2ccccc2)n1)c1cccs1,-0.31
4,Cn1ncc2c(=O)n(CC(=O)NC34CC5CC(CC(C5)C3)C4)cnc21,-0.265
5,CCOC(=O)C1(C)NC(c2ccco2)C2C(=O)N(c3ccc(C)cc3)C(=O)C21 (stereo not given),0.153
6,CC(C)C1Oc2ccccc2N(CC(=O)NCCCN2C(C)CCCC2C)C1=O (stereo not given),0.132
7,CS(=O)(=O)c1ccc2nc(NC(=O)C3COc4ccccc4O3)sc2c1 (stereo not given),0.303
8,CCC1(c2ccc(Cl)cc2)NC(=S)N(c2ccccc2)N1 (stereo not given),4.78 (active)
9,COc1cc(OC)cc(C(=O)NC(=S)N2CCN(c3ccc(C(F)(F)F)cc3[N+](=O)[O-])CC2)c1,4.05 (active)
10,CCNC(=O)NC(=O)C(C)OC(=O)C1CCN(S(=O)(=O)c2ccc(C)c(C)c2)CC1 (stereo not given),-0.143
11,Cc1nc2ccc(S(=O)(=O)NCC(=O)N3CCOCC3)cc2s1,-0.0788
12,CNC(=S)N=Nc1c(O)[nH]c2ccc(C(C)C)cc12,5.56 (active)
13,CCCCN1C(=S)SC(C)(C)C1/[N+]([O-])=C/c1cccnc1 (stereo not given),-0.00445
14,CCn1c(SCC(=O)N2CCCC2)nnc1-c1ccc(N)cc1,0.183
15,COc1ccccc1C(c1nnnn1C(C)(C)C)N1CCN(Cc2ccncc2)CC1 (stereo not given),-0.332
16,COc1ccc(/C=C2\N=C(SC)SC2=O)cc1OC,-0.325
17,Cc1c(C(=O)NC(=S)Nc2ccccc2N2CCCC2)cccc1[N+](=O)[O-],3.83 (active)
18,N=C1/C(=C/c2cccn2-c2cccc([N+](=O)[O-])c2)C(=O)N=C2SC=CN12,-0.207
19,C=CCNC(=O)NC(=O)COC(=O)CCCSc1nc2ccccc2[nH]1,-0.828
20,O=C(COC(=O)CN1C(=O)c2ccccc2C1=O)Nc1ncc(Cl)cc1Cl,0.719
21,O=C(N/N=C/c1ccc2cccc(OCc3ccccc3)c2n1)c1ccc(Cl)cc1,0.327
22,CCn1c(O)c(N=NC(=O)CNC(=O)c2ccco2)c2ccccc21,-0.152

row,SMILES,z-score
1,CCC1(CC)C(=O)N(C)C(=O)NC1=NCc1ccccc1,0.146
2,CC1CCC(n2c(=S)[nH]c3ccccc3c2=O)CC1 (stereo not given),8.55 (active)
3,Cc1cccc(C)c1NC(=O)CSc1nc(COc2ccccc2)nc2ccccc12,0.755
4,O=C(Nc1ccccc1)c1sc(Cl)nc1-c1ccccc1,-0.405
5,CCCCc1nc(NCc2ccccc2)c(C#N)c2c1COC(C)(C)C2,0.531
6,CCCC(=O)OCC(=O)Nc1ccc(N=Nc2ccccc2)cc1,0.427
7,COCC(=O)NC1CCN(C(=O)Nc2ccc(Br)cc2)CC1,-0.036
8,COC(=O)C1C2C=CC3(CN(Cc4ccco4)C(=O)C13)O2 (stereo not given),0.49
9,COC(=O)C(NC(=O)c1ccco1)(Nc1cc(C)ccn1)C(F)(F)F (stereo not given),0.329
10,c1ccc(CCNc2nc(-c3cccnc3)cs2)cc1,-0.023
11,Cc1ccccc1Cn1ccc(NC(=O)c2nc3ncccn3n2)n1,-1.29
12,O=c1c2cc(Cl)ccc2[nH]c(=S)n1Cc1ccco1,16.1 (active)
13,COc1cc(SC#N)ccc1N=Cc1c(C)[nH]n(-c2ccc(C)cc2C)c1=O,-0.204
14,COC(=O)CSc1n[nH]c(-c2ccncc2)n1,0.0349
15,CCCCCCC(=O)N/N=C1\CCCc2ccccc21,-0.118
16,CN1CCN(/C=C2\SC(=S)NC2=O)CC1,-0.54
17,COC(=O)c1ccc(Oc2nc3c(c(=O)n(C)c(=O)n3C)n2CCC(C)C)cc1,1.63
18,O=C(Nc1ccccn1)C12CC3CC(C1)CC(C(=O)Nc1ccccn1)(C3)C2,0.332
19,COc1ccc(OCC(=O)Nc2cc3oc4ccccc4c3cc2OC)cc1,-0.347
20,O=S(=O)(c1ccc(S(=O)(=O)N2CCCC2)cc1)N1CCCCCC1,0.224
21,O=C(COC(=O)c1ccc2c(c1)C(=O)N(c1cccc3ncccc13)C2=O)c1ccc(Cl)cc1,-0.619
22,CCCCOC(=O)Nc1ccc(C(N)=O)cc1,0.507
